Assay [1] in a line: small molecules captured by biotinylated probe aFSTL3 – biochemical, small-molecule microarray, fluorescence 635/667, stem cell growth factor project, primary screen (AID 1064).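 Note: measures binding of the biotinylated anti-FSTL3 antibody to printed compounds.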 The note with it: higher = more signal.
A short description of assay [2]: binders from COS7 lysate, DM2A8 probe, primary screen, torsin A project, cell lysate, small-molecule microarray, fluorescence 635/667 (AID 1065). The note with it: higher = more signal, COS7 lysate expressing mutant human TOR1A.
Assay [3] in a line: small molecules captured by biotinylated probe aFGF2 – biochemical, small-molecule microarray, fluorescence 635/667, stem cell growth factor project, primary screen (AID 1067).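 Note: measures binding of biotinylated aFGF2 protein to printed compounds on slides; z-score merges feature fluorescence and signal-to-noise across triplicate slides.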 The note with it: higher = more signal.
Assay [4] is described as follows: small molecules captured by biotinylated probe aFGF10 – biochemical, small-molecule microarray, fluorescence 635/667, stem cell growth factor project, primary screen (AID 1071).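 Note: score merges 667 nm spot intensity and signal to noise from triplicate slides.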 The note with it: higher = more signal.
Assay [5] deals with Neurogenic locus notch homolog protein 2 (Homo sapiens) (UniProt Q04721). Briefly: small molecules binding Notch2 protein – biochemical, small-molecule microarray, 635 nm fluorescence, stem cell growth factors, primary screen (AID 1073). As to conditions: higher = more signal.
The target of assay [6] is Pro-neuregulin-1, membrane-bound isoform (Homo sapiens) (UniProt Q02297). Briefly: small molecules binding neuregulin-1 protein – biochemical, small-molecule microarray, fluorescence 635/667, psychiatric disease protein project, primary screen (AID 1075).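 Note: score combines 667 nm spot fluorescence with signal to noise.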 As to conditions: NRG1 binding, 635 nm fluorescence, higher = more signal.
Assay [7] has as its system Neuregulin-1 EGF-like domain. Briefly: small molecules binding NRG1 EGF domain – biochemical, small-molecule microarray, 635 nm fluorescence, primary screen (AID 1081).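 Note: binding of the protein to compounds printed on small-molecule microarray slides.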 As to conditions: higher = more signal.
Assay [8] in a line: FRG1 expression reporter modulators in myotubes – cell-based, C2C12 myotubes, firefly/Renilla luciferase, luminescence, FRG1 inhibition for FSHD, primary screen (AID 1084). As to conditions: FRG1 promoter luciferase, higher = more signal, called active from +8 up or from −8 down.
Assay [9] in a line: small molecules captured by biotinylated probe aFST – biochemical, small-molecule microarray, fluorescence 635/667, stem cell growth factor project, primary screen (AID 1086).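 Note: score merges 667 nm fluorescence with signal-to-noise of each printed compound spot.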 As to conditions: higher = more signal.
Assay [10] is described as follows: binders of probe aHhip on microarray, primary screen, stem cell growth factor project, biochemical, small-molecule microarray, fluorescence 635/667 (AID 1087).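 Note: score merges spot fluorescence at 667nm with spot signal to noise ratio.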 The note with it: higher = more signal.
Assay [11] has as its system PRMT1 (protein arginine N-methyltransferase 1). Briefly: small molecules binding arginine methyltransferase PRMT1 – biochemical, small-molecule microarray, 635 nm fluorescence, primary screen (AID 1088).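 Note: binding of Prmt1 protein to compounds spotted on small-molecule microarray slides.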 The note with it: higher = more signal.
Assay [12] is described as follows: growth effects on S. cerevisiae YJM789 – YJM789 clinical isolate, OD600, 24 h, basal, primary screen (AID 1089).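 Note: growth of clinical yeast isolate S. cerevisiae YJM 789 seeded 1000 cells per well; test concentration not given here.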 The note with it: higher = more signal, called active from +8 up or from −8 down.
Assay [13] can be described thus: S. pombe growth modifiers, basal conditions – strain 972, OD600, 24 h, no modulator, primary screen (AID 1090).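 Note: basal condition with compound alone and no growth modifier present; test concentration not given here.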 The note with it: S. pombe 972 growth, higher = more signal, called active from +8 up or from −8 down.
A short description of assay [14]: budding yeast growth modifiers under rapamycin – strain BY4716, OD600, 96 h, primary screen (AID 1091). Note: test concentration not given here. The note with it: S. cerevisiae BY4716 + rapamycin, higher = more signal, called active from +8 up or from −8 down.
The target of assay [15] is Torsin-1A-interacting protein 2 (Homo sapiens) (UniProt Q8NFQ8). Briefly: small molecules binding lysate-expressed LULL1 – cell lysate, human LULL1 lysate, 635/667 nm fluorescence, primary screen (AID 1092).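 Note: probe is lysate of COS7 cells overexpressing human LULL1; score merges per-feature 667 nm fluorescence with signal-to-noise.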 As to conditions: small-molecule microarray, hLULL1 lysate binding, 635 nm fluorescence; higher = more signal.
Assay [16] can be described thus: optical density change of DRC41 E. coli – strain DRC41, OD650, 24 h, E. coli filamentation project, primary screen (AID 1093).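 Note: MC1000 strain lacking acrAB efflux and sulA so SOS filamentation is blocked; test concentration not given here.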 The note with it: E. coli DRC41 growth, higher = more signal, called active from +8 up or from −8 down.
Assay [17] can be described thus: probe aLefty2 binding to arrayed compounds – biochemical, biotinylated probe, 635/667 nm fluorescence, primary screen (AID 1094).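 Note: score merges spot fluorescence near 667 nm with spot signal-to-noise ratio.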 As to conditions: small-molecule microarray, higher = more signal.
Assay [18] deals with Noggin (protein binding on small-molecule microarray). Briefly: small molecules binding Noggin protein – biochemical, 635/667 nm fluorescence, primary screen (AID 1095).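 Note: score merges 667 nm feature fluorescence with signal to noise over triplicate slides.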 The note with it: 635 nm fluorescence, higher = more signal.
Assay [19] addresses Neurogenic locus notch homolog protein 3 (Homo sapiens) (UniProt Q9UM47). Briefly: small molecules binding NOTCH3 protein – biochemical, 635/667 nm fluorescence, primary screen (AID 1096). The note with it: small-molecule microarray, 635 nm fluorescence, higher = more signal.
Assay [20] is described as follows: probe aEGFR binding to arrayed compounds – biochemical, biotinylated probe, 635/667 nm fluorescence, primary screen (AID 1097).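 Note: probe is a biotinylated anti-EGFR antibody binding compounds printed on slides; score combines fluorescence near 667 nm and signal to noise of each spot.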 The note with it: small-molecule microarray, higher = more signal.

Each structure is given as a SMILES string. The source made the active and inactive calls.

Neurogenic locus notch homolog protein 2 (Homo sapiens), sequence (Q04721 whole entry, looked up, canonical isoform): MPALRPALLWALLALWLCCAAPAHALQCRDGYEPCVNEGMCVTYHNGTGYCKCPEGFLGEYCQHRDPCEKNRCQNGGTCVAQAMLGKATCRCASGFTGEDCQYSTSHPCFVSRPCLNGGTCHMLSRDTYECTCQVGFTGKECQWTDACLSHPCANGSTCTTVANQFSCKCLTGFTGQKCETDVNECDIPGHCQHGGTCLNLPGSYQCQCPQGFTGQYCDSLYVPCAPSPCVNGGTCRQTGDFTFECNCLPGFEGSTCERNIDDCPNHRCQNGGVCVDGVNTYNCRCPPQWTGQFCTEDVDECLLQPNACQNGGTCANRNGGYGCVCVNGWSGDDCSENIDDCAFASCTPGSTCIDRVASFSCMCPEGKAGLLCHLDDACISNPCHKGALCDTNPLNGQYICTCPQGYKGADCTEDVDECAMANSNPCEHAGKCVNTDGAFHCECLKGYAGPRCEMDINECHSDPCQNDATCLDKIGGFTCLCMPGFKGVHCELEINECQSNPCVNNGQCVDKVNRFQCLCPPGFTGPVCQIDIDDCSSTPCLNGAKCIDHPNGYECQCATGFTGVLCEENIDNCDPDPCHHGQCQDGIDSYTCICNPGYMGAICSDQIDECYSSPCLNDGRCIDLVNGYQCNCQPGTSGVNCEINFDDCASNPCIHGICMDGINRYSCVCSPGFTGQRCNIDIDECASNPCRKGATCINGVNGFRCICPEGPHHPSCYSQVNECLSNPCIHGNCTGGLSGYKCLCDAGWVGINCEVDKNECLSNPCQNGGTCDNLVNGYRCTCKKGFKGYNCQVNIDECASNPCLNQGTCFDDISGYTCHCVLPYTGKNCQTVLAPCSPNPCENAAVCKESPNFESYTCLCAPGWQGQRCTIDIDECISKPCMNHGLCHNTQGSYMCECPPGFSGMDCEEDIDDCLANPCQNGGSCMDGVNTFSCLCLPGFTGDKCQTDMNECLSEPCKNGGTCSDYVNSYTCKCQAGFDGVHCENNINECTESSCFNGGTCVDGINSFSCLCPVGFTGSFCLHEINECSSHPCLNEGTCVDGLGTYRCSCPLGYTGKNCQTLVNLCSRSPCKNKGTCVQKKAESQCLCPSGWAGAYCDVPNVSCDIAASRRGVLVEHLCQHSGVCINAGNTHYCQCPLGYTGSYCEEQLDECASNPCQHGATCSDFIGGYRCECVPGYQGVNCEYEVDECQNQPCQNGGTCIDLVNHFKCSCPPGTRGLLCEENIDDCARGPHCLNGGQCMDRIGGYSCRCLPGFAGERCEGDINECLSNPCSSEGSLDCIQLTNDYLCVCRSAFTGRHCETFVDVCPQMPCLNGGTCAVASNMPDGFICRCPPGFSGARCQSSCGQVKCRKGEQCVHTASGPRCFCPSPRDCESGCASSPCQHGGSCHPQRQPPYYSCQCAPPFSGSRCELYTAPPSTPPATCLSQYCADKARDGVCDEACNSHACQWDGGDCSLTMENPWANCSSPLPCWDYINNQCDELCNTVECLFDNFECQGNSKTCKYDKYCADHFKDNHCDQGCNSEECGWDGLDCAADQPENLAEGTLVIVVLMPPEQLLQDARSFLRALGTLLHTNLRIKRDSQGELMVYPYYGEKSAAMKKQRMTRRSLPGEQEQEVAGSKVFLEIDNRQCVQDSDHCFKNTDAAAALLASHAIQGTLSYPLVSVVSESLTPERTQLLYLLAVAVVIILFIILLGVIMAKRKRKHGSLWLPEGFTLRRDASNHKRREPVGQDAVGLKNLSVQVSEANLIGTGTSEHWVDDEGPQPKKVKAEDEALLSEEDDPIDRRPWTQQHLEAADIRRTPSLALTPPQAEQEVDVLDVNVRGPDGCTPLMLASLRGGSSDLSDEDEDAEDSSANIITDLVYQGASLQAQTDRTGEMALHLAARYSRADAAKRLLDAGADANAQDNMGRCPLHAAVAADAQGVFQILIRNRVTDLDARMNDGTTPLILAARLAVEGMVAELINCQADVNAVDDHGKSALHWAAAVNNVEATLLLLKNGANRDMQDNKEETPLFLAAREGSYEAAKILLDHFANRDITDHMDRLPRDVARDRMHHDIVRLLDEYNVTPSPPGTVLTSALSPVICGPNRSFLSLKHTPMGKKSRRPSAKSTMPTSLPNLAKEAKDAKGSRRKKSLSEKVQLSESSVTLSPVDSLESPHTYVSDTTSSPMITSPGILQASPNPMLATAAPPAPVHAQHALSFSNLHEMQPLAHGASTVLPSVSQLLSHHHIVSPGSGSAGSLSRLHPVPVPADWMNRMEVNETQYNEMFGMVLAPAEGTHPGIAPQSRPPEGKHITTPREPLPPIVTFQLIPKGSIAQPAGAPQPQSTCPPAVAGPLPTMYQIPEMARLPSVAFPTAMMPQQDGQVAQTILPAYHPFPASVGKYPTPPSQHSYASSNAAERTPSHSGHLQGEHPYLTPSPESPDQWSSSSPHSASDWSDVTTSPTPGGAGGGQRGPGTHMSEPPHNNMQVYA
Torsin-1A-interacting protein 2 (Homo sapiens), sequence (Q8NFQ8 whole entry, looked up): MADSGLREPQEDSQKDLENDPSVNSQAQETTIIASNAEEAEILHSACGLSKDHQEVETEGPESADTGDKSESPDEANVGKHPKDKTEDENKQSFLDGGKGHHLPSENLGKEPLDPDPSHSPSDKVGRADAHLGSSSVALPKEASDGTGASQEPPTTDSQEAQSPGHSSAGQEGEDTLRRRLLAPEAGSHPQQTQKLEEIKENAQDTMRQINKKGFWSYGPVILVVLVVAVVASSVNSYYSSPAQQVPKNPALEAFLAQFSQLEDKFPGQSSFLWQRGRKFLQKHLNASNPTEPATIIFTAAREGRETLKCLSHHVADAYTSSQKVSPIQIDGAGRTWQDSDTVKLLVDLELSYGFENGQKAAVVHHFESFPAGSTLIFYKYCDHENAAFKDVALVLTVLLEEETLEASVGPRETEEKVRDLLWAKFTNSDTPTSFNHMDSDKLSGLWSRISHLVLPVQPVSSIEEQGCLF
Pro-neuregulin-1, membrane-bound isoform (Homo sapiens), sequence (Q02297 whole entry, looked up, the tested form may be a part, canonical isoform): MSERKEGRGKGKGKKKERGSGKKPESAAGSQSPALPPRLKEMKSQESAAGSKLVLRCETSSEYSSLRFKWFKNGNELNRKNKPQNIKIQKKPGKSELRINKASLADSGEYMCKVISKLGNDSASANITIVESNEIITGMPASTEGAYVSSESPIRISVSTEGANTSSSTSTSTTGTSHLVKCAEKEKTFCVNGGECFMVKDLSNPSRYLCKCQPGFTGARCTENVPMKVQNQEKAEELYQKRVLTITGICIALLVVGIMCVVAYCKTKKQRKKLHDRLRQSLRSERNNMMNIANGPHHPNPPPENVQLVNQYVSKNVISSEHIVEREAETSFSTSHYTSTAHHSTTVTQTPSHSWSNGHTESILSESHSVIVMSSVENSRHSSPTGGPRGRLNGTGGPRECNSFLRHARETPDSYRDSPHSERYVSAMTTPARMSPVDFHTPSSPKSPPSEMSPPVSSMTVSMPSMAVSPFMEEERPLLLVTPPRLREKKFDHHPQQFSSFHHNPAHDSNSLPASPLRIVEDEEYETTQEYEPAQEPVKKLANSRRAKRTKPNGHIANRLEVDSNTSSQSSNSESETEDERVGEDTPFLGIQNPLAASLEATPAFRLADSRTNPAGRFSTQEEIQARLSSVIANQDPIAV

Take `CCOC(=O)C[C@H]1[C@H](OC(=O)c2ccccc2-c2ccccc2)[C@@H](NC(=O)c2ccc3ccccc3n2)c2cc(OCCCO)ccc2N1C(=O)c1ccccc1`: the composite z-score in assay [1] was -0.384; in assay [2], 0.491; in assay [3], -0.0752; in assay [4] it was 0.331; in [5], 0.417; in assay [6], 0.288. Further, the composite z-score was 0.666 in assay [7]; 0.377 in assay [9]; 0.0401 in assay [10]; 1.01 in assay [11]; 1.46 in [15]; -0.149 in [17]. Further, the composite z-score in assay [18] is 0.54; in [19] it was 0.797; in [20], -0.0084. The z-score in assay [8] is -0.764 (inactive); in assay [12], 1.2 (inactive); in [13] it was 0.364 (inactive); in [14], 1.61 (inactive); in assay [16] it was -0.943 (inactive).

On to `COCC1=C2[C@@H](CCc3ccccc3)OB(O)C[C@@H]2[C@@H]2C(=O)N(C)C(=O)[C@@H]2C1`, for which the composite z-score is -0.136 in assay [1]; 0.0288 in assay [2]; -0.164 in assay [3]; 0.511 in assay [4]; 0.21 in [5]; -0.295 in [6]. In addition, the composite z-score in [7] is 0.843; in assay [9], -0.0464; in assay [10] it was -0.0618; in assay [11], -0.0522; in [15], 0.332; in assay [17] it was -0.0141. The results for the composite z-score in assay [18], in assay [19] and in assay [20] were 0.0638, 0.183 and -0.131, respectively. In addition, the z-score is -3.25 (inactive) in assay [8]; -0.31 (inactive) in assay [12]; -1.56 (inactive) in assay [13]; -0.53 (inactive) in assay [14]; -0.817 (inactive) in assay [16].

With `O=C1N[C@@H](Cc2ccccc2)C(=O)N2[C@@H]1C[C@@H](C(=O)O)[C@H]2c1ccc(O)cc1`, the composite z-score in assay [1] is 0.106; in assay [2] it was 0.726; in assay [3] it was -0.0773; in [4], 0.473; in assay [5], 0.0865; in [6], 1.77. The composite z-score was 1.37 in assay [7]; 0.661 in assay [9]; -0.257 in [10]; 1.19 in assay [11]; 2.41 in assay [15]; 0.391 in assay [17]. Besides, the composite z-score turned out to be 1.5 in assay [18], 1.11 in assay [19] and 0.335 in assay [20]. The z-score in assay [8] is 4.65 (inactive); in assay [12], -0.0447 (inactive); in [13], -0.701 (inactive); in assay [14], -0.54 (inactive); in [16], 1.54 (inactive).

For the molecule `C=C(C)[C@@H]1CC=C(C(O)C2C=CC3C(=O)N(c4ccccc4)C(=O)C3N2Nc2ccc(C#N)cc2)CC1` (stereo not given in full), the composite z-score in [1] is -0.266; in assay [2] it was -0.278; in assay [3], 0.169; in assay [4] it was 0.783; in assay [5], 1.65; in assay [6] it was 1.81. For the same molecule, the composite z-score in assay [7] is 1.33; in [9], 1.53; in assay [10], -0.112; in [11], 1.54; in assay [15] it was 3.33; in assay [17] it was 0.386. For the same molecule, the composite z-score in assay [18] came to 0.35; in assay [19], 1.04; in assay [20], 0.0717. In addition, the z-score was -1.74 (inactive) in [8]; 0.188 (inactive) in assay [12]; 0.369 (inactive) in [13]; 4.16 (inactive) in assay [14]; -1.9 (inactive) in assay [16].

Consider `CC(C)[C@H]1NC(=O)[C@@]23C(=O)N[C@@H](Cc4ccccc4)C2[C@H](C)[C@@]2(C)O[C@H]2C3/C=C/CCC/C=C/CNC(=O)[C@H](Cc2ccccc2)NC1=O` (stereo not given in full), for which the composite z-score in [1] was -0.245; in [2], 0.719; in [3], -0.147; in [4], -0.0587; in [5], 0.046; in assay [6], 1.57. In addition, the composite z-score in assay [7] was 1.22; in [9] it was -0.419; in assay [10], -0.319; in [11], 0.776; in assay [15], 2.47; in assay [17], -0.232. The composite z-score in assay [18] was 1.22; in assay [19] it was 0.419; in assay [20] it was -0.161. For the same molecule, the z-score was 0.966 (inactive) in assay [8]; 0.249 (inactive) in assay [12]; -1.4 (inactive) in [13]; -0.622 (inactive) in assay [14]; 0.139 (inactive) in [16].

For the origin of these results see PubChem BioAssay.
